From PMC7819943, “Rice protein-binding microarrays: a tool to detect cis-acting elements near promoter regions in rice”
The full ranking holds about 68,000 sequences; the median of “fluorescence intensity (a.u.)” is about 9,100, and the highest 2% start at about 16,000. The sample holds the highest values, similar sequences and a random draw of the others, so the mix is not that of the screen.

biological target: OsWRKY34 (Oryza sativa, UniProt Q0JBA9 1-250); assay: protein-binding microarray (RPBM); PBS, 2% BSA, 51.3 ng/ul salmon testes DNA, 50 uM zinc acetate, 200 nM TF, 25 C, 1 h; high values mean tight binding; conditions: protein: recombinant; tags: N-terminal polyhistidine and DsRed monomer fusion (pET32a); label: CyDye5-dUTP incorporated in the synthesized complementary strand; 3' TTTTT single-stranded linker to array surface; dsDNA, one strand shown
In short: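 Binding signal is defined as the fluorescence intensity of each feature in arbitrary units, read on an Axon 4000B scanner. Transcription factors with N-terminal polyhistidine and DsRed fusions came from E. coli BL21-CodonPlus and were purified on Ni–NTA. They were incubated at 200 nM for 1 h at 25 °C on a custom Agilent array that had been made double-stranded with Cy5-dUTP, with 50 µM zinc acetate present, and the array was washed.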

Chain of OsWRKY34 (Q0JBA9 entry or part of it): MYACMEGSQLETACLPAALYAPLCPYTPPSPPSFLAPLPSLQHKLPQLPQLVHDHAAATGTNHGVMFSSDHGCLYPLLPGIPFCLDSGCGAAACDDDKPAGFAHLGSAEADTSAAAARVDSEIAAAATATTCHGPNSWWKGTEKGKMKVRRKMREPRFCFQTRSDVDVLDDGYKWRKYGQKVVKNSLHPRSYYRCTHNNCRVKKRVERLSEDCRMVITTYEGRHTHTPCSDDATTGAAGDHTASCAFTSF

Q: How did the binding signal turn out when “TTAAATAAGACAAATGGTCAAACATGTGCTAAAAAGTCAACGGAGTCACCTAGTGCAG” was run?
A: 10600 fluorescence intensity (a.u.)

Q: For “TGTCCAGTCGTCACCCTGCTGCTTCCCTGCCACTGCCCTACGGAGTCACCTAGTGCAG”, which binding signal is on record?
A: 17000 fluorescence intensity (a.u.)

Q: For “TGAGGGCTGCTGTGCTATTCTTCCTGGACATCTCTGGGTCCGGAGTCACCTAGTGCAG”, which binding signal is on record?
A: 8650 fluorescence intensity (a.u.)

Q: “ACGTGGAGTCACGTGACTGGGCCGTGCCACTTTTTTTTATCGGAGTCACCTAGTGCAG” was tested. Which binding signal did it give?
A: 9360 fluorescence intensity (a.u.)

Q: “TTCTTGGTTTTGAGTTCTCTTCTCGGTTTTCTCTTTAGCGCGGAGTCACCTAGTGCAG” was tested. Which binding signal did it give?
A: 9000 fluorescence intensity (a.u.)

Q: With “AGGGTGAACAGAAGAAGATGAATCTAACGGGTGGGTCTCACGGAGTCACCTAGTGCAG” as the sequence, how does the binding signal read?
A: 10800 fluorescence intensity (a.u.)

Q: Which binding signal does the source give for “CGCTTTTGCACAGTATTTTTATTTGCAGAGTTATGTTTGTCGGAGTCACCTAGTGCAG” here?
A: 8090 fluorescence intensity (a.u.)

Q: With “ACTCCCTCCGTATTTTAATATATGACGCCGTTGACTTATTCGGAGTCACCTAGTGCAG” as the sequence, how does the binding signal read?
A: 13800 fluorescence intensity (a.u.)

Q: With “ACACTCTCGCCGTCGCCGCCTCCTCGCCTCCGCTTACTCCCGGAGTCACCTAGTGCAG” as the sequence, how does the binding signal read?
A: 16700 fluorescence intensity (a.u.)

Q: For “GGGGCGATTTTTTTTTTTTTTTAGAATTGCGAGATAGGGGCGGAGTCACCTAGTGCAG”, which binding signal is on record?
A: 10700 fluorescence intensity (a.u.)

Q: “TAATACTCCCTCCGTATTTTAATGTATGATGCCGTTGACTCGGAGTCACCTAGTGCAG” was tested. Which binding signal did it give?
A: 10600 fluorescence intensity (a.u.)

Q: “TTTATCGCTTTGACTGTTCTACATCTTGCCTCGCCGTGCACGGAGTCACCTAGTGCAG” was tested. Which binding signal did it give?
A: 9040 fluorescence intensity (a.u.)

Q: Which binding signal does the source give for “TGCTAAACCTGTGGTGTTAAATCTGGCTGGTTGCCTGTCTCGGAGTCACCTAGTGCAG” here?
A: 9280 fluorescence intensity (a.u.)

Q: “CTTGGTTTTCTTGATTTCTTGGGTTCTTGGCTACTGGGGCCGGAGTCACCTAGTGCAG” was tested. Which binding signal did it give?
A: 9490 fluorescence intensity (a.u.)

Q: For “GAATTAAACTTTGCATGGTTTCTGTTTGGTCAAACTTCTCCGGAGTCACCTAGTGCAG”, which binding signal is on record?
A: 9130 fluorescence intensity (a.u.)

Q: With “GTGTGGTCGTCGTGTCGGCGGCGGCGGCGGCGGCGGGAGGCGGAGTCACCTAGTGCAG” as the sequence, how does the binding signal read?
A: 14300 fluorescence intensity (a.u.)

Q: For “ACATTAACTAAATGGTGGAGGGCAGGGGTTCGTCTTTCTTCGGAGTCACCTAGTGCAG”, which binding signal is on record?
A: 13600 fluorescence intensity (a.u.)

Q: With “GTCTCTTTCCGCTGCTTCGTTTCTGTCTCCGGTTTATTCACGGAGTCACCTAGTGCAG” as the sequence, how does the binding signal read?
A: 18800 fluorescence intensity (a.u.)

Q: For “AGAGGGGACTGGGGAGGGGAGGGGCGGCGCTCGCTGGCTTCGGAGTCACCTAGTGCAG”, which binding signal is on record?
A: 17500 fluorescence intensity (a.u.)

Q: How did the binding signal turn out when “TCTAGATTTATCCCCATTTTTGGCTGGGCCTTCTATTTAACGGAGTCACCTAGTGCAG” was run?
A: 8720 fluorescence intensity (a.u.)

Q: “CGCTACCGGGTTGACTTTTTCCTATCCGTTTCTGGTCCGGCGGAGTCACCTAGTGCAG” was tested. Which binding signal did it give?
A: 22800 fluorescence intensity (a.u.)

Q: Which binding signal does the source give for “GGGGTTTTTCTTATGTTAGTATATGTGTGGGATGTGTGAACGGAGTCACCTAGTGCAG” here?
A: 16800 fluorescence intensity (a.u.)

Q: “ATGTCATGTCATGTCGCATATCTCCCATGTCTTGGCACGACGGAGTCACCTAGTGCAG” was tested. Which binding signal did it give?
A: 9540 fluorescence intensity (a.u.)

Q: With “TATATATATATATATATATATATATATATATATATATATCCGGAGTCACCTAGTGCAG” as the sequence, how does the binding signal read?
A: 8650 fluorescence intensity (a.u.)

Q: “AACTATTTTCATCCCTCGAGGACATATCTCCTCGTTGTTTCGGAGTCACCTAGTGCAG” was tested. Which binding signal did it give?
A: 11100 fluorescence intensity (a.u.)

Q: How did the binding signal turn out when “TCTTTCTCTCTCTTGCTGCCGTTGAGGGATTTGGGGTGAACGGAGTCACCTAGTGCAG” was run?
A: 10000 fluorescence intensity (a.u.)

Q: “GTGTCATTCTCCTCACACGCCGGTCTCCATGAGCGAGTTTCGGAGTCACCTAGTGCAG” was tested. Which binding signal did it give?
A: 8110 fluorescence intensity (a.u.)

Q: Which binding signal does the source give for “GCGCATGGTGTTCGGGAAGAAGTACATCGTCGAGGAGGGGCGGAGTCACCTAGTGCAG” here?
A: 8540 fluorescence intensity (a.u.)

Q: “GCTGCGGCCGTCAACGTGGTCGTCGTCTCCGCGGCCGCCGCGGAGTCACCTAGTGCAG” was tested. Which binding signal did it give?
A: 46900 fluorescence intensity (a.u.)

Q: With “GGAGGTGGAGGCGGCGGAGGAGGTGGTGGTGGAGGTGGAGCGGAGTCACCTAGTGCAG” as the sequence, how does the binding signal read?
A: 17900 fluorescence intensity (a.u.)

Q: With “CATCTACGTGCTCTCTTTGGTTGGGGTGTTCTTGCTGCTACGGAGTCACCTAGTGCAG” as the sequence, how does the binding signal read?
A: 17700 fluorescence intensity (a.u.)

Q: Which binding signal does the source give for “GAACTGCTCCCTCCATCCATAAATATTTGACGCCGTTGACCGGAGTCACCTAGTGCAG” here?
A: 11900 fluorescence intensity (a.u.)

Q: For “CGGCGGGTGGGGCGGTGGCGGTGAGGGATGCGGTGGTGGCCGGAGTCACCTAGTGCAG”, which binding signal is on record?
A: 10700 fluorescence intensity (a.u.)

Q: With “CCTGTAATACTTTTGTTAATTCGATCCTACTACATCTTTACGGAGTCACCTAGTGCAG” as the sequence, how does the binding signal read?
A: 10400 fluorescence intensity (a.u.)

Q: How did the binding signal turn out when “TATTTTTTGCTATTATCTTTCGTGTAAGCTATTTCTCTATCGGAGTCACCTAGTGCAG” was run?
A: 9170 fluorescence intensity (a.u.)

Q: How did the binding signal turn out when “CCGCGGGCTTGGCTTGGCTGGCACCCTCTCCTTCTCGTCTCGGAGTCACCTAGTGCAG” was run?
A: 10300 fluorescence intensity (a.u.)

Q: For “TACTATTTTTTTCTATAACTATTTATGTCACATGTAAATACGGAGTCACCTAGTGCAG”, which binding signal is on record?
A: 8300 fluorescence intensity (a.u.)

Q: “TCTGCGCTCCCGCATGCCGGCCGCTGAATCATCGTCAATCCGGAGTCACCTAGTGCAG” was tested. Which binding signal did it give?
A: 9000 fluorescence intensity (a.u.)

Q: With “TTTCTTTCCTGTTTTAGGAGGGTTTTCCACGTTAAATCTTCGGAGTCACCTAGTGCAG” as the sequence, how does the binding signal read?
A: 8290 fluorescence intensity (a.u.)

Q: How did the binding signal turn out when “TGGGTGGGTTGGGTGGGTGGGTGGGTGCGCGGCGGGTATGCGGAGTCACCTAGTGCAG” was run?
A: 32800 fluorescence intensity (a.u.)

Q: “ACAGCGGTTTTGGTTGACGTAGTGCCTATGTGGCGTTGACCGGAGTCACCTAGTGCAG” was tested. Which binding signal did it give?
A: 11700 fluorescence intensity (a.u.)

Q: For “GGGAGCGGCGGAGGAGGAGGGCGCGGCGGCGGTGGGGTGGCGGAGTCACCTAGTGCAG”, which binding signal is on record?
A: 18100 fluorescence intensity (a.u.)

Q: “TCTCGATCTCCCCGCCTATTTATGCTCGTCTCGTCACCCGCGGAGTCACCTAGTGCAG” was tested. Which binding signal did it give?
A: 8140 fluorescence intensity (a.u.)
